Measured values reported in PubChem BioAssay AID1159580 (chemical genetic matrix, 2015).
Screen size: about 5,500 compounds; about 2,000 (36%) were called active. Inconclusive results (about 18%) are left out. Cut-off read from the data, not from the text of the source: active = normalized growth mostly below about 0.91 (no sharp cut-off); inconclusive = no clear call, values can overlap the other calls; inactive = mostly above about 0.92. This is one part of the list.

Assay: chemical genetic growth profiling, strain panel (AID 1159580);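 note: tested at 20 µM; growth read once vehicle control cultures reached saturation at 30 °C; 1 = growth at the plate median or of vehicle wells; lower values mean less growth of the strain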
Conditions: growth OD

Measured: normalized growth

CC12CCC3C(CC3(C)C)C(C)(CCC1=O)O2 (configuration not stated)
inactive: S. cerevisiae deletion strains, locus YJR043C, strain POL32, hits give low values 1.01 | S. cerevisiae deletion strains, locus YJR066W, strain TOR1, hits give low values 0.988 | S. cerevisiae deletion strains, locus YKL009W, strain mrt4, hits give low values 1.03 | S. cerevisiae deletion strains, locus YKL068W, hits give low values 1.01 | S. cerevisiae deletion strains, locus YKL085W, strain MDH1 (second series), hits give low values 1.01 | S. cerevisiae deletion strains, locus YKL085W, strain MDH1, hits give low values 1.01 | S. cerevisiae deletion strains, locus YKL160W, strain elf1, hits give low values 1.03 | S. cerevisiae deletion strains, locus YKL190W, strain CNB1, hits give low values 1.01 | S. cerevisiae deletion strains, locus YKR001C, strain vps1, hits give low values 1.03 | S. cerevisiae deletion strains, locus YKR026C, strain gcn3, hits give low values 0.994 | S. cerevisiae deletion strains, locus YKR091W, strain srl3, hits give low values 0.992 | S. cerevisiae deletion strains, locus YLL001W, strain dnm1, hits give low values 1.01 | S. cerevisiae deletion strains, locus YLL026W, hits give low values 0.997 | S. cerevisiae deletion strains, locus YLL041C, strain sdh2, hits give low values 0.992 | S. cerevisiae deletion strains, locus YLR027C, strain aat2, hits give low values 1.01 | S. cerevisiae deletion strains, locus YLR039C, strain RIC1, hits give low values 1.08 | S. cerevisiae deletion strains, locus YLR058C, strain SHM2, hits give low values 1.02 | S. cerevisiae deletion strains, locus YLR102C, strain apc9, hits give low values 1.01 | S. cerevisiae deletion strains, locus YLR113W, strain HOG1, hits give low values 1.04 | S. cerevisiae deletion strains, locus YLR221C, strain rsa3, hits give low values 1 | S. cerevisiae deletion strains, locus YLR258W, strain gsy2, hits give low values 0.99 | S. cerevisiae deletion strains, locus YLR262C, strain YPT6 (second series), hits give low values 0.992 | S. cerevisiae deletion strains, locus YLR268W, strain sec22, hits give low values 1.03 | S. cerevisiae deletion strains, locus YLR320W, strain mms22, hits give low values 0.992 | S. cerevisiae deletion strains, locus YLR330W, strain CHS5, hits give low values 1.02 | S. cerevisiae deletion strains, locus YLR342W, strain FKS1, hits give low values 0.992 | S. cerevisiae deletion strains, locus YLR357W, strain rsc2, hits give low values 1.01 | S. cerevisiae deletion strains, locus YLR370C, strain arc18, hits give low values 1.03 | S. cerevisiae deletion strains, locus YLR371W, strain rom2, hits give low values 0.982 | S. cerevisiae deletion strains, locus YLR384C, strain iki3, hits give low values 1 | S. cerevisiae deletion strains, locus YLR418C, strain cdc73, hits give low values 1.07 | S. cerevisiae deletion strains, locus YML016C, strain PPZ1, hits give low values 1.01 | S. cerevisiae deletion strains, locus YML032C, strain rad52, hits give low values 1.02 | S. cerevisiae deletion strains, locus YML120C, strain ndi1, hits give low values 1 | S. cerevisiae deletion strains, locus YML124C, strain tub3, hits give low values 1.02 | S. cerevisiae deletion strains, locus YMR058W, strain fet3, hits give low values 1.02 | S. cerevisiae deletion strains, locus YMR078C, strain ctf18, hits give low values 1.01 | S. cerevisiae deletion strains, locus YMR125W, strain sto1, hits give low values 1.02 | S. cerevisiae deletion strains, locus YMR129W, hits give low values 0.987 | S. cerevisiae deletion strains, locus YMR205C, strain PFK2, hits give low values 1.01 | S. cerevisiae deletion strains, locus YMR223W, strain ubp8, hits give low values 1.03 | S. cerevisiae deletion strains, locus YMR231W, strain pep5, hits give low values 1.01 | S. cerevisiae deletion strains, locus YMR307W, strain GAS1, hits give low values 1.02 | S. cerevisiae deletion strains, locus YNL067W, strain RPL9B, hits give low values 1.03 | S. cerevisiae deletion strains, locus YNL071W, strain lat1, hits give low values 0.999 | S. cerevisiae deletion strains, locus YNL183C, strain NPR1, hits give low values 0.999 | S. cerevisiae deletion strains, locus YNL209W, strain ssb2, hits give low values 0.996 | S. cerevisiae deletion strains, locus YNL233W, strain BNI4, hits give low values 1.04 | S. cerevisiae deletion strains, locus YNL248C, strain rpa49, hits give low values 1.04 | S. cerevisiae deletion strains, locus YNL250W, strain rad50, hits give low values 1.05 | S. cerevisiae deletion strains, locus YNL271C, strain bni1, hits give low values 1.02 | S. cerevisiae deletion strains, locus YNL298W, strain CLA4, hits give low values 1.02 | S. cerevisiae deletion strains, locus YNL307C, strain MCK1, hits give low values 1.03 | S. cerevisiae deletion strains, locus YNL322C, strain KRE1 (second series), hits give low values 0.985 | S. cerevisiae deletion strains, locus YNL322C, strain KRE1, hits give low values 1.01 | S. cerevisiae deletion strains, locus YNR049C, strain mso1, hits give low values 0.999 | S. cerevisiae deletion strains, locus YNR052C, strain pop2, hits give low values 1.04 | S. cerevisiae deletion strains, locus YOL006C, strain TOP1, hits give low values 1.08 | S. cerevisiae deletion strains, locus YOL012C, strain htz1 0.815 | S. cerevisiae deletion strains, locus YOL147C, strain pex11, hits give low values 0.996 | S. cerevisiae deletion strains, locus YOR001W, strain rrp6, hits give low values 0.95 | S. cerevisiae deletion strains, locus YOR061W, strain CKA2, hits give low values 1.01 | S. cerevisiae deletion strains, locus YOR069W, strain VPS5, hits give low values 1.02 | S. cerevisiae deletion strains, locus YOR070C, strain gyp1, hits give low values 1.03 | S. cerevisiae deletion strains, locus YOR080W, strain dia2, hits give low values 0.989 | S. cerevisiae deletion strains, locus YOR083W, strain WHI5, hits give low values 1.03 | S. cerevisiae deletion strains, locus YOR106W, strain vam3, hits give low values 0.998 | S. cerevisiae deletion strains, locus YOR136W, strain idh2, hits give low values 1.01 | S. cerevisiae deletion strains, locus YOR144C, strain elg1, hits give low values 1.02 | S. cerevisiae deletion strains, locus YOR184W, strain ser1, hits give low values 0.997 | S. cerevisiae deletion strains, locus YOR231W, strain MKK1, hits give low values 1.05 | S. cerevisiae deletion strains, locus YOR265W, strain rbl2, hits give low values 1.02 | S. cerevisiae deletion strains, locus YOR270C, strain vph1, hits give low values 1.1 | S. cerevisiae deletion strains, locus YOR290C, strain snf2, hits give low values 0.975 | S. cerevisiae deletion strains, locus YOR316C, strain cot1, hits give low values 1.02 | S. cerevisiae deletion strains, locus YPL051W, strain arl3, hits give low values 1 | S. cerevisiae deletion strains, locus YPL055C, strain LGE1, hits give low values 1.04 | S. cerevisiae deletion strains, locus YPL078C, strain atp4, hits give low values 1.02 | S. cerevisiae deletion strains, locus YPL106C, strain sse1, hits give low values 1.01 | S. cerevisiae deletion strains, locus YPL240C, strain hsp82, hits give low values 0.994 | S. cerevisiae deletion strains, locus YPL256C, strain CLN2, hits give low values 1.06 | S. cerevisiae deletion strains, locus YPR119W, strain clb2, hits give low values 1.02 | S. cerevisiae deletion strains, locus YPR141C, strain kar3, hits give low values 1.01 | S. cerevisiae deletion strains, locus YPR163C, strain tif3, hits give low values 1.03 | S. cerevisiae deletion strains, locus YPR167C, strain met16, hits give low values 1.02 | S. cerevisiae deletion strains, strain wtn01, hits give low values 1.01 | S. cerevisiae strains, strain wild type, hits give low values 1.03
